SARS 3CLpro inh = SARS-CoV 3CLpro protease inhibition; P0C6X7; recombinant SARS-CoV 3CLpro, quenched FRET peptide cleavage; inhibition, % at 6 µM; 290,000 compounds, 0.14% hits; AID 1706; in the data active = inhibition above about 12%
Vc quorum ag = inducers of Vibrio cholerae quorum light production without autoinducers. V. cholerae BH1578 lux reporter, luminescence, 6 h. activation, % at 18.7 µM. 350,000 compounds, 0.16% hits. AID 588436; in the data active = activation mostly above about 9.7%, no sharp cut-off
PrPC TRFRET = inhibitors of human cell surface prion protein PrPC. inhibition, % at 13.8 µM. AID 720596. 370,000 compounds, 0.43% hits. TR-FRET read-out; in the data active = inhibition above about 24%
FBA Mtb inh = inhibits M. tuberculosis FBA enzyme | AID 588726 | P9WQA3 | 360,000 compounds, 2.3% hits | purified M. tuberculosis FBA, fluorescence read-out | inhibition, % at 1 µM
Target sequence (P9WQA3 whole entry, looked up): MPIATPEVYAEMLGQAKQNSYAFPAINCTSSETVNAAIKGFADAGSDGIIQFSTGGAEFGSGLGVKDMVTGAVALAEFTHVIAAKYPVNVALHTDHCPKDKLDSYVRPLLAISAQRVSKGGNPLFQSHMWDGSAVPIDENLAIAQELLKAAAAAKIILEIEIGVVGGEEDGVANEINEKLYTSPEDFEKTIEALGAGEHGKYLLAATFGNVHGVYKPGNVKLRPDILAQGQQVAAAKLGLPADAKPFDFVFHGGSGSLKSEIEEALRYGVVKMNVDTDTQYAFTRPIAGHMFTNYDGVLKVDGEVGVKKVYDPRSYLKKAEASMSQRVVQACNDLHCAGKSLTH
GDH-TPI counter-1 = inhibits GDH-TPI coupling enzymes, artifact for Mtb FBA screen; GDH-TPI coupled enzyme counterscreen, NADH absorbance; inhibition, % at 4.8 µM; 360,000 compounds, 1.2% hits; AID 588335; in the data active = inhibition above about 30%
Mtb FBA confirm = Mtb FBA inhibition, confirmed. AID 651616. purified M. tuberculosis FBA, fluorescence read-out. inhibition, % at 1 µM. 5,600 compounds, 78% hits. shares compounds with FBA Mtb inh
GDH-TPI counter-2 = inhibits GDH-TPI coupling enzymes, flagging Mtb FBA hits; shares compounds with FBA Mtb inh; GDH-TPI coupled enzyme counterscreen, fluorescence; inhibition, % at 1 µM; 5,600 compounds, 81% hits; in the data active = inhibition above about 10%
Hits are given with their value; – = inactive; · = no result given; + = active, no number. In the library only some 3.9% were active in any assay of this set; here they are far more common. Rule as the data show it, unless noted: active = inhibition above about 27%; inactive = the rest.

SMILES	SARS 3CLpro inh	Vc quorum ag	PrPC TRFRET	FBA Mtb inh	GDH-TPI counter-1	Mtb FBA confirm	GDH-TPI counter-2
Cc1c(C(=O)NCC2CCCO2)oc2ccc3c(c12)C(=O)CC(C)(C)O3 (stereo unspecified)	–	–	–	–	–	·	·
COc1ccc(C(O)c2ncc(-c3ccc4ccccc4c3)[nH]2)cc1 (stereo unspecified)	·	–	–	32	–	+	+
Cc1ccc2c(c1)=NC(=O)/C(=C/c1c(O)[nH]c(=O)[nH]c1=O)C=2	–	–	–	35	–	95	65
CCN1CCN(c2ccc(Nc3ccnc4ccccc34)cc2)CC1	·	–	–	–	–	·	·
COc1ccc(NC(=S)Nc2cccc3ccccc23)cc1OC	–	–	–	42	–	35	33
COc1ccc(NC(=O)CCOc2cc(C)ccc2C)cc1S(=O)(=O)N1CCCCC1	·	–	–	–	–	·	·
COc1ccc2c(c1)nc(-c1cccc(Br)c1)c(=O)n2C(c1ccccn1)c1nc2ccccc2[nH]1 (stereo unspecified)	·	·	–	53	·	68	47
CSc1ccccc1NC(=O)c1cc(S(=O)(=O)N(C)C)ccc1N1CCCC1	–	–	–	–	–	·	·
O=[N+]([O-])c1ccc(NN=Cc2ccc(O)cc2O)nc1	·	–	–	–	–	·	·
COC(=O)C1=C(C)N(C)C(=NCc2ccc(C(F)(F)F)cc2)NC1c1cccc(F)c1 (stereo unspecified)	·	·	–	·	·	·	·
CCOC(=O)c1cn2cccnc2n1	–	–	–	104	–	151	134
Cc1ccccc1C(=O)NNC(=O)CSc1nc(-c2ccccc2)cc(=O)[nH]1	–	–	–	–	–	·	·
Cc1ccc(N2CC(C(=O)Nc3nnc(SCC(=O)N4CCOCC4)s3)CC2=O)cc1 (stereo unspecified)	–	–	–	–	–	·	·
Nc1ncc2c(n1)-c1ccccc1CC2	–	–	–	63.6	–	–	–
CN(C)CCn1c(SCc2ccccc2C#N)nc2c(sc3ccccc32)c1=O	–	–	–	50	–	75	59
C=CCn1cc(-c2cccc(Cl)c2)cc(C#N)c1=O	–	–	–	28	–	69	48
CCCSc1cc(N2CCOCC2)nc(-c2ccccc2Cl)n1	–	·	–	–	–	·	·
O=C(CN1C(=O)c2cccc3cccc(c23)C1=O)N1CCCCCC1	–	–	–	33	–	96	85
COc1ccc(-c2nc3ccccc3nc2-c2ccc(OC)c(OC)c2)cc1OC	–	–	–	–	–	·	·
O=C(Nc1nnc(-c2ccccc2F)s1)C1CCCO1 (stereo unspecified)	–	–	–	–	–	·	·
O=C(COC(=O)c1ccccc1NCCO)NNC(=O)c1cccs1	·	–	–	60	–	+	+
COc1cc2[nH]c(C(=O)NCC3CCCO3)cc2c(OC)c1OC (stereo unspecified)	–	–	–	32.2	–	+	+
Cc1cnc(N)c2c(=O)oc3ccccc3c12	–	–	–	61	–	+	+
O=C(/C=C/c1ccc(S(=O)(=O)N2CCOCC2)cc1)NC(CO)C(O)c1ccc([N+](=O)[O-])cc1 (stereo unspecified)	·	–	–	–	–	·	·
Cc1nc2nc(NCc3cccs3)nn2c(C)c1Cl	–	–	–	35	–	62	41
SMILES	SARS 3CLpro inh	Vc quorum ag	PrPC TRFRET	FBA Mtb inh	GDH-TPI counter-1	Mtb FBA confirm	GDH-TPI counter-2
C/C(=N\NC(=O)c1ccc(NS(=O)(=O)c2cccs2)cc1)c1ccccc1	–	–	–	–	–	·	·
O=C(Nc1ccc2ccccc2c1)OC1CCS(=O)(=O)C1 (stereo unspecified)	·	·	–	·	·	·	·
CC1CCN(C(=O)COC(=O)c2c[nH]c3ccccc23)CC1	·	–	–	–	–	·	·
COc1ccc(-c2csc(-c3ccc(C(=O)O)cc3)n2)cc1	–	–	–	49.4	–	58.1	42.7
CCc1cc(=O)oc2cc(OCC(=O)NCCCn3ccnc3)c(Cl)cc12	–	–	–	–	–	·	·
Cc1cccc(C=Nc2ccc3c(c2)oc2ccccc23)c1O	–	–	–	35.6	–	151.3	117.3
O=C(COc1ccccc1)N=C1SC2CS(=O)(=O)CC2N1Cc1ccccc1 (stereo unspecified)	–	–	–	–	–	·	·
CCCC1(CCC)NC(=O)N(CC(=O)Nc2ccc3c(c2)OCCO3)C1=O	·	–	–	–	–	·	·
CC(C)C[C@@H]1COc2cc(Br)ccc2S(=O)(=O)N1Cc1cn(Cc2ccco2)nn1	·	·	–	·	·	·	·
CCOc1ccc(-n2cnc3scc(-c4ccc(OC)c(OC)c4)c3c2=O)cc1	–	–	–	27.7	–	29.8	20.7
CCOC(=O)CNS(=O)(=O)c1ccc2c3c(cccc13)C(=O)N2CC	–	–	–	59.1	–	46.0	40.7
COc1ccc(C2=NCCc3cc(OC)c(OC)cc32)cc1OC	–	–	–	–	–	·	·
CCCCNc1c(-c2ccc(SC(C)CC)cc2)nc2ccccn12 (stereo unspecified)	·	–	–	57	–	83	72
CCOC(=O)c1cn2nc(Oc3cccc(F)c3)ccc2n1	–	–	–	–	–	·	·
CC(Cc1ccc(Cl)cc1)N1CCC(n2nccc2NC(=O)C2CCCC2)CC1 (stereo unspecified)	–	–	–	–	–	·	·
c1ccc(CNc2c(-c3cccc(SC4CCCCC4)c3)nc3ccccn23)cc1	·	–	–	46.5	–	99.9	65.1
Cc1cc(F)ccc1C(O)c1ncc(-c2cccc3ccccc23)[nH]1 (stereo unspecified)	·	–	–	31	–	–	–
Cc1nc(-c2ccccc2)sc1-c1ccn[nH]1	–	–	–	109.8	–	32.6	23.9
CN1C(=O)[C@H]2[C@@H](C3CC3)N3C(=O)CN(Cc4ccccn4)C(=O)[C@@]3(Cc3ccccc3)[C@H]2C1=O	–	–	–	68	–	70	57
COC(=O)C1CCN(C(=O)CSc2nnc(-c3ccccc3)o2)CC1	·	–	–	–	–	·	·
CC(C#N)(NC(=O)COC(=O)c1ccccc1NCCO)C1CC1 (stereo unspecified)	·	–	–	99	–	52	39
COc1ccc(C2=NN(C(=O)c3cccs3)C(O)(C(F)(F)F)C2)cc1 (stereo unspecified)	–	–	–	–	–	·	·
COC(=O)c1ccc(C(=O)OC)c(NS(=O)(=O)c2ccc(NC(C)=O)cc2)c1	–	–	–	34	–	71	62
COc1cc(-c2noc(CCCC(=O)NC3CCCCC3)n2)cc(OC)c1OC	–	–	–	–	–	·	·
COc1ccc(CNc2nc3nc(C)cc(C)n3n2)cc1	–	–	–	–	–	·	·
OC(COc1cccc2ccccc12)CN1CCN(c2ccccc2)CC1 (stereo unspecified)	–	–	–	–	–	·	·

Bioassay records (PubChem)
